This is a sample that favours compounds with a hit; in the whole collection about 6.1% have one here.
DRD3 agonist = agonists of human D3 dopamine receptor; D3R DiscoveRx beta-arrestin cells, luminescence, 90 min; max activation, %; 410,000 compounds, 0.58% hits; AID 652048; in the data active means max activation above about 30%; further: 0% is about no effect
Target sequence (P35462 whole entry, looked up): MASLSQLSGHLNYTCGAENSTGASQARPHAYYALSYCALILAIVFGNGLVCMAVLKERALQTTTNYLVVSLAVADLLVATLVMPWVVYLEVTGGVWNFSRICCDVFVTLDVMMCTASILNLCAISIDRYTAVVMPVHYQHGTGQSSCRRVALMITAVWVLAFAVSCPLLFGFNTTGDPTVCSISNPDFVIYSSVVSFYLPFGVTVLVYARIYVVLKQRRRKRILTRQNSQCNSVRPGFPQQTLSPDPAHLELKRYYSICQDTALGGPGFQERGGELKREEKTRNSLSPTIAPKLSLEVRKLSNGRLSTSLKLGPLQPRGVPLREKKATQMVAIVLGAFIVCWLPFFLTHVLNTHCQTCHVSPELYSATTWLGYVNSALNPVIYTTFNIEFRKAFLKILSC
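Cells at 1500/well, incubated overnight, then treated with pinned compounds (dopamine as control) for 90 min at 37 degrees C. DiscoveRx reagent added for 30 - 60 minutes at room temperature; luminescence read.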
D1 antag = human D1 dopamine receptor antagonism; 360,000 compounds, 3.2% hits; activity change, negative = inhibition, % at 10 µM; HEK293 TREx D1 cells, calcium flux, dopamine EC80; hits give low values; in the data active means activity change below about -30%; further: on the % scale 0 is the no-effect control and ±100 the full control effect
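Using tetracycline-induced force-coupled D1 Hek293 cells and a calcium dye, signals were followed for 180 s after compound, then for 180 s after EC80 dopamine, to detect inhibitors.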
DRD3 antagonist = antagonists of human D3 dopamine receptor; P35462; D3R cells, DiscoveRx beta-arrestin luminescence, antagonist mode; hits give low values; max response, negative = inhibition, %; 360,000 compounds, 2.5% hits; in the data active means max response below about -50%; inconclusive means no clear call, values can overlap the other calls; further: on the % scale 0 is the no-effect control and ±100 the full control effect
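Cells plated overnight at 1500 cells/well, then exposed to library compounds with dopamine controls for 90 minutes at 37 degrees C. DiscoveRx reagent added for 30–60 minutes at room temperature; luminescence read, quantitative HTS format.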
D1 ag = human D1 receptor agonism; AID 504660; activation, % at 2 µM; 360,000 compounds, 1% hits; P21728; HEK293 T-REx D1 cells, calcium flux, agonist mode; in the data active means activation above about 30%; further: 0% is about no effect
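Tetracycline-induced HEK293 TREx D1 cells, force-coupled to calcium signalling, were dye-loaded with a no-wash calcium kit. Compound was pin-added after a 10 s baseline. Fluorescence was read kinetically at 1 cycle/s for 180 s, with calcium rises flagged as agonism.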
D1 PAM = human D1 dopamine receptor positive modulation. HEK293 TREx D1 cells, calcium flux, dopamine EC20 potentiation. potentiation, % at 10 µM. 360,000 compounds, 0.036% hits. P21728; in the data active means potentiation above about 30%; further: 0% is about no effect
Active calls of the source: *; ? = inconclusive; . = no result given.

SMILES | DRD3 agonist | D1 antag | DRD3 antagonist | D1 ag | D1 PAM
Cn1c(=O)c2c(nc(NCc3ccccc3)n2Cc2ccc(Cl)c(Cl)c2)n(C)c1=O | 17 | 0 | . | 13 | 1
CCN(CC)S(=O)(=O)c1ccc(N2CCN(S(=O)(=O)c3ccccc3)CC2)nc1 | -6 | 3 | -24 | 2 | -5
Cc1nn(CCOc2cccc(Cl)c2)c(C)c1[N+](=O)[O-] | -15 | -28 | -64* | 6 | -1
O=C(CN1CCN(CCOCCO)CC1)N1c2ccccc2Sc2ccc(Cl)cc21 | 8 | -6 | -14 | 0 | 2
COc1cccc(OCC(O)CN2CCC(CN3C(=O)c4cccc5cccc(c45)C3=O)CC2)c1 (configuration not stated) | -13 | 2 | -52* | 10 | -9
COc1ccccc1-c1cc(C(F)(F)F)nc(S(=O)(=O)CCCC(=O)Nc2cc(C)on2)n1 | -1 | -5 | -82* | 3 | -2
O=C(N/N=C/c1c[nH]c2ccccc12)c1ccc([N+](=O)[O-])cc1Cl | -2 | -48* | -21 | 6 | -13
CCc1cccc2c(-c3ccc(F)cc3)nc(SCC(=O)Nc3ccccc3)nc12 | -18 | 4 | . | 1 | 3
COc1cccc(CNc2ccc3[nH]c(=O)[nH]c3c2)c1OCc1ccc(F)cc1 | -12 | 10 | -54* | 5 | 2
CC(C)(C)OC(=O)N1CCC2(CC1)Oc1ccc(F)cc1C(=O)C21CC(c2ccccc2)=NO1 (configuration not stated) | -13 | . | 16 | . | .
COc1ccc(NC(=O)CSC2=Nc3ccccc3C3=NC(CCC(=O)NCCc4ccccc4)C(=O)N23)c(OC)c1 (configuration not stated) | 4 | 13 | . | 0 | -3
Fc1ccc(-n2ncc3c(NCCCn4ccnc4)ncnc32)cc1 | -9 | -8 | . | -1 | 0
C[C@]12O[C@H](C[C@]1(O)CO)n1c3ccccc3c3c4c(c5c6ccccc6n2c5c31)CNC4=O | -16 | . | . | . | .
O=[N+]([O-])c1ccc(-n2nncc2-c2ccccc2)cc1 | -5 | 11 | -19 | -3 | 3
c1ccc(-c2ccccc2OCCOCCN2CCCCC2)cc1 | -28 | -47* | ? | 24 | -11
CN(C1CCCCC1)S(=O)(=O)CCNC(=O)c1ccccc1 | -6 | -67* | -2 | 0 | 1
O=C(Cc1ccccc1)Nc1ccc(NC(=O)c2ccccc2)c(Cl)c1 | 12 | 7 | -16 | 4 | -5
CCn1c(=O)c(C(=O)NNC(=O)c2ccccc2)c(O)c2ccccc21 | 4 | -20 | -17 | 18 | -3
COc1ccccc1N1CCN(Cc2cccc(OC)c2OC)CC1 | -5 | -42* | -24 | 8 | -8
O=C(Nc1scc(-c2cccs2)c1C(=O)O)c1cccs1 | -10 | -84* | ? | 3 | -4
CCOc1cc(CN2CCN(c3ccc(C(C)=O)cc3)CC2)ccc1OC | -9 | . | -24 | . | .
Cc1ccccc1CS(=O)(=O)c1nnc([C@H](CC(C)C)NC(=O)OC(C)(C)C)o1 | -59 | -17 | -66* | 3 | -1
Cc1ccc(C)c(S(=O)(=O)c2nnn3c2nc(NC2CCCC2)c2sccc23)c1 | 15 | -24 | . | 2 | -5
Cc1ccc(-n2c(SCC(=O)Nc3cccc(S(N)(=O)=O)c3)nc3ccccc32)cc1 | 44* | -4 | 52 | 2 | 1
COc1ccc(S(=O)(=O)N2CCN(C(=O)c3c(C)nn(-c4ccccc4)c3Cl)CC2)cc1 | -15 | -8 | 0 | 2 | -1
SMILES | DRD3 agonist | D1 antag | DRD3 antagonist | D1 ag | D1 PAM
COc1ccc2[nH]cc(CCNC(=O)CCC3CCCCC3)c2c1 | 2 | -43* | 15 | -1 | -4
COc1ccc(OCC(=O)Nc2ccc3c(c2)N(C)C(=O)c2ccccc2S3)cc1 | 1 | 14 | . | 0 | 1
CN1C(=O)c2ccc(C(=O)NCc3ccc4c(c3)OCO4)cc2C1=O | 2 | -34* | -20 | 0 | -3
COc1ccc(Cl)cc1NC(=O)CNc1ccccc1N1CCOCC1 | 2 | -35* | -4 | 3 | -6
COc1ccc(NC(=O)CSc2ncnc3c2nnn3-c2ccc(F)cc2)c(OC)c1 | -5 | -34* | 0 | 2 | -4
Cc1ccc(CNC(=O)CSc2c3c(nc4ccc(Cl)cc24)CCCC3)cc1 | 27 | 6 | . | -1 | 0
COc1ccc(C(=S)NCS(=O)(=O)c2ccc(C)cc2)cc1 | -5 | -35* | -17 | 6 | -4
COc1ccc(OC)c(NC(=O)C2CCN(c3cc(-c4ccccc4)nc4ncnn34)CC2)c1 | 5 | -4 | 30 | 2 | 5
Cc1[nH]nc2nc(SCC(=O)NCC3CCCO3)n(-c3ccc(Br)cc3)c(=N)c12 (configuration not stated) | 6 | 9 | -50* | 1 | -7
CC(=O)NCCCc1nc2ccccc2n1Cc1ccccc1C | -8 | 6 | -6 | 42* | -12
COc1ccc(Cn2c(O)c(C=Nc3ccc(OC)cc3)c3ccccc3c2=O)cc1 | -3 | 5 | 0 | 2 | 2
CCC1CCc2sc(C(=O)NCC(c3ccc(OC)cc3)N3CCOCC3)cc2C1 (configuration not stated) | -5 | 6 | -91* | 0 | -9
CCn1c(C)[n+](CCOCC[n+]2c(C)n(CC)c3cc(Cl)c(Cl)cc32)c2cc(Cl)c(Cl)cc21 | -14 | -48* | -6 | 0 | -5
Cc1cccc(N2CCN(C(=O)c3cccn3-c3nnc(N4CCCCC4)s3)CC2)c1C | 14 | -4 | . | 2 | 2
CC1=C(C(=O)Nc2ccc(C)cc2Cl)C2(CCCCC2)OC1=O | -4 | 14 | . | 8 | -3
CC1CN(C(=O)c2ccc(NS(=O)(=O)c3ccc(C(C)(C)C)cc3)cc2)CC(C)O1 (configuration not stated) | 5 | -4 | 4 | 35* | -4
COc1ccccc1OC(C)C(=O)N1CCC(Cc2ccccc2)CC1 (configuration not stated) | -4 | -10 | -21 | 3 | -7
CS(=O)(=O)N1CCC(C(=O)Nc2ccc(F)cc2)CC1 | -1 | 28 | -3 | 2 | -5
CCCCCc1ccc(C(=O)CCCC)c(=S)[nH]1 | 30* | -21 | -26 | 6 | -1
CCCCN(CC)CCCn1cnc2c([nH]c3ccc(Cl)cc32)c1=O | 11 | -3 | . | 9 | -2
O=C(NCCN1CCN(c2ccccc2)CC1)c1ccccc1F | 16 | -1 | -56* | 3 | 5

Screening results: PubChem BioAssay, National Center for Advancing Translational Sciences (NCATS)
